PubChem BioAssay (NCI)
Where “and” joins values, the source holds several entries; their conditions need not be identical. Identical values can stand only once. Compounds without any hit were thinned out: in the full panel of roughly 83,000, 20% have a hit.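 A percent growth of 40 corresponds to 60% growth inhibition; 0 means no net growth; -100 means all cells died. Active threshold: below 10.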 Calls of active or inactive are those of the source. Where a SMILES comes first, the peptide text is derived from it.

Key:
Experiment in all cases: NCI-60 one-dose screen, 48 h (100 = growth as untreated, 0 = no growth, -100 = all killed)
Conditions in all cases: 10 µM unless noted
SR leukemia = tested on: SR leukemia
RPMI-8226 leukemia = tested on: RPMI-8226 leukemia
OVCAR-8 ovarian = tested on: OVCAR-8 ovarian
OVCAR-5 ovarian = tested on: OVCAR-5 ovarian
OVCAR-4 ovarian = tested on: OVCAR-4 ovarian
SK-OV-3 ovarian = tested on: SK-OV-3 ovarian
OVCAR-3 ovarian = tested on: OVCAR-3 ovarian
HS 578T breast = tested on: HS 578T breast
NCI/ADR-RES ovarian = tested on: NCI/ADR-RES ovarian
IGROV1 ovarian = tested on: IGROV1 ovarian

## O=CN1CCCCC1
SR leukemia
  growth: 119% (inactive)
RPMI-8226 leukemia
  growth: 177% (inactive)
OVCAR-8 ovarian
  growth: 117% (inactive)
OVCAR-5 ovarian
  growth: 104% (inactive)
OVCAR-4 ovarian
  growth: 108% (inactive)
SK-OV-3 ovarian
  growth: 113% (inactive)
OVCAR-3 ovarian
  growth: 112% (inactive)
HS 578T breast
  growth: 114% (inactive)
NCI/ADR-RES ovarian
  growth: 103% (inactive)

## CC(=O)OCC1OC(OC(C)=O)C(OC(C)=O)C(OC(C)=O)C1OC(C)=O (stereo not given)
SR leukemia
  growth: 98.1% (inactive) and 93.6% (inactive)
RPMI-8226 leukemia
  growth: 100% (inactive) and 103% (inactive)
OVCAR-8 ovarian
  growth: 97.5% (inactive) and 99.7% (inactive)
OVCAR-5 ovarian
  growth: 101% (inactive) and 112% (inactive)
OVCAR-4 ovarian
  growth: 97% (inactive) and 104% (inactive)
SK-OV-3 ovarian
  growth: 102% (inactive) and 106% (inactive)
OVCAR-3 ovarian
  growth: 110% (inactive) and 107% (inactive)
HS 578T breast
  growth: 132% (inactive) and 101% (inactive)
NCI/ADR-RES ovarian
  growth: 100% (inactive) and 107% (inactive)

## NC(Cc1ccccc1)C(=O)NC(Cc1ccccc1)C(=O)O (stereo not drawn) (H-Phe-Phe-OH; configuration not given here)
SR leukemia
  growth: 97.4% (inactive) and 102% (inactive)
RPMI-8226 leukemia
  growth: 112% (inactive) and 101% (inactive)
OVCAR-8 ovarian
  growth: 101% (inactive) and 99.7% (inactive)
OVCAR-5 ovarian
  growth: 99% (inactive) and 95.1% (inactive)
SK-OV-3 ovarian
  growth: 97.6% (inactive) and 110% (inactive)
IGROV1 ovarian
  growth: 99.7% (inactive) and 103% (inactive)
OVCAR-3 ovarian
  growth: 108% (inactive) and 111% (inactive)
HS 578T breast
  growth: 98.3% (inactive) and 112% (inactive)
NCI/ADR-RES ovarian
  growth: 105% (inactive) and 107% (inactive)

## O=C1OC(C(O)C(O)CO)C(O)=C1O (stereo not given)
SR leukemia
  growth: 103% (inactive) and 107% (inactive)
RPMI-8226 leukemia
  growth: 98.1% (inactive) and 105% (inactive)
OVCAR-8 ovarian
  growth: 102% (inactive) and 105% (inactive)
OVCAR-5 ovarian
  growth: 94.6% (inactive) and 96.4% (inactive)
OVCAR-4 ovarian
  growth: 106% (inactive) and 112% (inactive)
SK-OV-3 ovarian
  growth: 114% (inactive) and 92.9% (inactive)
IGROV1 ovarian
  growth: 111% (inactive)
OVCAR-3 ovarian
  growth: 115% (inactive) and 109% (inactive)
HS 578T breast
  growth: 120% (inactive) and 119% (inactive)
NCI/ADR-RES ovarian
  growth: 95% (inactive) and 102% (inactive)

## N#CC(C#N)N=Nc1ccc(Cl)cc1
SR leukemia
  growth: 53.7% (inactive)
OVCAR-8 ovarian
  growth: 62.1% (inactive)
OVCAR-5 ovarian
  growth: 72.6% (inactive)
OVCAR-4 ovarian
  growth: 10.1% (inactive)
SK-OV-3 ovarian
  growth: 45.8% (inactive)
OVCAR-3 ovarian
  growth: 15.2% (inactive)
HS 578T breast
  growth: 81.8% (inactive)
NCI/ADR-RES ovarian
  growth: 72.2% (inactive)

## CC(C)(O)C(=O)O
SR leukemia
  growth: 119% (inactive)
RPMI-8226 leukemia
  growth: 103% (inactive)
OVCAR-8 ovarian
  growth: 109% (inactive)
OVCAR-5 ovarian
  growth: 99.7% (inactive)
SK-OV-3 ovarian
  growth: 97.9% (inactive)
OVCAR-3 ovarian
  growth: 109% (inactive)
HS 578T breast
  growth: 102% (inactive)
NCI/ADR-RES ovarian
  growth: 111% (inactive)

## O=c1[nH]cnc2c1ncn2C1OC(CO)C(O)C1O (stereo not given)
SR leukemia
  growth: 106% (inactive) and 83.5% (inactive) and 88.4% (inactive)
RPMI-8226 leukemia
  growth: 101% (inactive) and 93.6% (inactive) and 96.5% (inactive)
OVCAR-8 ovarian
  growth: 106% (inactive) and 100% (inactive) and 103% (inactive)
OVCAR-5 ovarian
  growth: 116% (inactive) and 114% (inactive) and 96.5% (inactive)
SK-OV-3 ovarian
  growth: 95.7% (inactive) and 104% (inactive) and 105% (inactive)
OVCAR-3 ovarian
  growth: 113% (inactive) and 111% (inactive) and 107% (inactive)
HS 578T breast
  growth: 109% (inactive) and 110% (inactive) and 91.9% (inactive)
NCI/ADR-RES ovarian
  growth: 99.5% (inactive) and 105% (inactive) and 102% (inactive)

## NC1CCC(C(=O)O)CC1 (stereo not given)
SR leukemia
  growth: 111% (inactive) and 105% (inactive)
RPMI-8226 leukemia
  growth: 93.2% (inactive) and 75.8% (inactive)
OVCAR-8 ovarian
  growth: 109% (inactive) and 113% (inactive)
OVCAR-5 ovarian
  growth: 93.9% (inactive) and 100% (inactive)
SK-OV-3 ovarian
  growth: 101% (inactive) and 106% (inactive)
OVCAR-3 ovarian
  growth: 103% (inactive) and 107% (inactive)
HS 578T breast
  growth: 86.4% (inactive) and 94.8% (inactive)
NCI/ADR-RES ovarian
  growth: 110% (inactive) and 107% (inactive)

## COc1ccc2cc1Oc1ccc(cc1)C[C@H]1c3cc(c(OC)cc3CCN1C)Oc1c(OC)c(OC)cc3c1[C@H](C2)N(C)CC3
SR leukemia
  growth: -7.9% (active)
RPMI-8226 leukemia
  growth: -31.2% (active)
OVCAR-5 ovarian
  growth: 72.3% (inactive)
SK-OV-3 ovarian
  growth: 110% (inactive)
OVCAR-3 ovarian
  growth: 70.4% (inactive)
HS 578T breast
  growth: 46% (inactive)
NCI/ADR-RES ovarian
  growth: 56.8% (inactive)

## COc1ccc(Nc2ccc3ccccc3c2)cc1
RPMI-8226 leukemia
  growth: 66.5% (inactive)
OVCAR-5 ovarian
  growth: 97.4% (inactive)
OVCAR-4 ovarian
  growth: 79.5% (inactive)
SK-OV-3 ovarian
  growth: 72.6% (inactive)
OVCAR-3 ovarian
  growth: 78.7% (inactive)
HS 578T breast
  growth: 96.5% (inactive)
NCI/ADR-RES ovarian
  growth: 65.7% (inactive)

## CC[C@H](CC[C@@H](C)[C@H]1CC[C@H]2[C@@H]3CC=C4C[C@@H](O)CC[C@]4(C)[C@H]3CC[C@]12C)C(C)C
SR leukemia
  growth: 109% (inactive) and 101% (inactive)
RPMI-8226 leukemia
  growth: 114% (inactive)
OVCAR-8 ovarian
  growth: 98.9% (inactive) and 105% (inactive)
OVCAR-5 ovarian
  growth: 45.2% (inactive) and 103% (inactive)
SK-OV-3 ovarian
  growth: 94.8% (inactive) and 104% (inactive)
OVCAR-3 ovarian
  growth: 112% (inactive) and 108% (inactive)
HS 578T breast
  growth: 96.5% (inactive) and 103% (inactive)
NCI/ADR-RES ovarian
  growth: -46.1% (active) and 101% (inactive)

## O=[N+]([O-])c1cccc(SSc2cccc([N+](=O)[O-])c2)c1
SR leukemia
  growth: 81% (inactive)
OVCAR-8 ovarian
  growth: 100% (inactive)
OVCAR-5 ovarian
  growth: 104% (inactive)
SK-OV-3 ovarian
  growth: 97.8% (inactive)
OVCAR-3 ovarian
  growth: 127% (inactive)
HS 578T breast
  growth: 121% (inactive)
NCI/ADR-RES ovarian
  growth: 116% (inactive)

## O=C(/C=C/c1ccccc1)c1ccccc1
RPMI-8226 leukemia
  growth: 32% (inactive)
OVCAR-8 ovarian
  growth: 103% (inactive)
OVCAR-5 ovarian
  growth: 98.4% (inactive)
SK-OV-3 ovarian
  growth: 91.7% (inactive)
OVCAR-3 ovarian
  growth: 98.7% (inactive)
HS 578T breast
  growth: 98.4% (inactive)
NCI/ADR-RES ovarian
  growth: 118% (inactive)
